Screening results deposited in PubChem by National Center for Advancing Translational Sciences (NCATS).
Shown is part of a subset that was picked to be rich in hits.
HT1080-NT tox – kills 2HG-producing HT-1080-NT fibrosarcoma cells; HT-1080-NT fibrosarcoma viability, CellTiter-Glo ATP luminescence, 48 h; Potency, µM (doses to about 46.1 µM), for inactives: top-dose activity, negative = less viability, most hits filed as cytotoxic; actives 1.6% (n = 360,000); AID 686970;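 note: NT is the 2HG producing partner of a matched IDH1 knockdown line; potency is the fitted concentration of half-maximal effect; 0% = DMSO-treated cells and -100% = media-only wells without cells; nearly all actives have a fitted effect of over 55% in size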
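750 cells/well, RPMI + 5% FBS; 2 h settle, compound pin-transfer, 48 h at 37 degrees C. CellTiter-Glo 10 min RT, luminescence. Normalized to DMSO and media-only wells.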
TDP1 cell CPT – DT40-hTDP1 cell growth loss with CPT; chicken DT40 Tdp1-/-;hTDP1 cells + 20 nM CPT, ATP luminescence, 48 h; Potency, µM (top dose mostly 46.2 µM), without a hit: at the highest dose activity change, negative = growth inhibition, actives largely listed as inhibitors; actives 12% (n = 420,000); AID 686979; note: potency is the fitted concentration of half-maximal effect; nearly all actives have a fitted effect of over 55% in size
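Chicken DT40 Tdp1-/- cells stably complemented with human TDP1 were seeded at 400 cells/well in medium containing 20 nM camptothecin, exposed to pin-transferred compounds, and grown at 37 °C for at least 48 hr. Viability was read as ATP luminescence.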
HT1080 IDH1KD tx – kills HT-1080 cells with IDH1 knockdown; actives 2% (n = 360,000); Potency, µM (series often up to 46.1 µM), inactives show at the highest dose activity, negative = toxicity, actives largely listed as cytotoxic; HT-1080 IDH1 knockdown viability, ATP luminescence, 48 h;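 note: potency is the fitted concentration of half-maximal effect; 0% = DMSO wells and -100% = cell-free medium wells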
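% activity derives from luminescence (CellTiter-Glo), normalised to DMSO and no-cell wells. HT-1080-IDH1KD cells, 750/well, had 48 h compound exposure at 37 °C.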
ALOX12 inh – inhibitors of human 12S-lipoxygenase ALOX12. P18054. purified 12hLO, xylenol orange hydroperoxide absorbance. actives 1.1% (n = 580,000). Potency, µM (series often up to 108 µM), without a hit: at the highest dose activity change, negative = inhibition, hits mostly inhibitors; note: potency is the fitted concentration of half-maximal effect
Target sequence (P18054 whole entry, looked up): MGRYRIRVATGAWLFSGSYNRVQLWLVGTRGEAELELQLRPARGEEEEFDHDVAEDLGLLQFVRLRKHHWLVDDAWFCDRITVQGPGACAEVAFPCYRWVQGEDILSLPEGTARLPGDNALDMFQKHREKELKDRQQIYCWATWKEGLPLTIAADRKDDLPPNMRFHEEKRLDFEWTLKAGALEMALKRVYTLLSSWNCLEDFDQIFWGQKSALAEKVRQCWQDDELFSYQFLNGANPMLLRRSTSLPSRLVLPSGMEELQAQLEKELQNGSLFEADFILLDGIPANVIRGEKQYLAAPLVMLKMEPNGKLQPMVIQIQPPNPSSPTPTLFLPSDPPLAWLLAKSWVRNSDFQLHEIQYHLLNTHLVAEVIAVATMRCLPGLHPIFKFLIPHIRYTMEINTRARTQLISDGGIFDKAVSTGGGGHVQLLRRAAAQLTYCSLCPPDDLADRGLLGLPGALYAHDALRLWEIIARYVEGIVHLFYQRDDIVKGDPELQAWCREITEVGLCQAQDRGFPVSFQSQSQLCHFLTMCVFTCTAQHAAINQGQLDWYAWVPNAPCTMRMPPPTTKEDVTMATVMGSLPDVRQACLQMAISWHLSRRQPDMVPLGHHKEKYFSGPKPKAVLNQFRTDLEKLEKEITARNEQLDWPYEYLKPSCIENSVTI
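Purified human 12hLO (150 nM final) in 25 mM Hepes, 0.01% Triton X-100, pH 7.0 was preincubated 15 min at room temperature with compound. Then 40 uM arachidonic acid was added, 30 min. Hydroperoxide was read by Fe-XO absorbance ratio 573/405 nm.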
IL-1B inflam inh – inhibitors of inflammasome signaling (IL-1 beta secretion). THP-1 LPS/ATP IL-1B secretion, AlphaLISA, 16 h; active compounds read low. activity change, % at 57.5 µM. actives 4.7% (n = 360,000). AID 743279; in the data active = activity change below about -50%; inconclusive = mostly about -30% to -49%
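Secreted IL-1B measured by AlphaLISA bead assay after 16 h compound exposure of THP-1 cells; compounds (final up to 57.5 uM) added 1 h before LPS (250 ng/mL) and ATP (1.25 mM) stimulation; lower signal means less secretion.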
DT40 TDP1 no CPT – qHTS for Inhibitors of human tyrosyl-DNA phosphodiesterase 1 (TDP1): qHTS in cells in absence of CPT; DT40 Tdp1-/- hTDP1 cells, no CPT, ATP luminescence, 48 h; Potency, µM (doses to about 46.2 µM), for the others: at the top dose activity change, negative = growth inhibition, usual class: inhibitors; actives 15% (n = 420,000); AID 686978, 2013; note: potency is the fitted concentration of half-maximal effect; nearly all actives have a fitted effect of over 55% in size
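Cells were dispensed at 400 per well, compounds added by pin tool, plates incubated ≥48 hr at 37 °C, then CellTiter-Glo added for 30 min at room temperature before luminescence reading. Line: DT40 Tdp1-/- complemented with hTDP1; camptothecin omitted.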
An asterisk follows results filed as active; i = inactive; u = inconclusive; x = no result given; [ ] = another dose, or the depositor's remark. Unless noted, calls come from the whole dose curve; as a rule, active = well fitted curve in the direction sought with a large enough effect; inconclusive = small, poorly fitted or top-dose-only effect, or another doubt; inactive = no such curve, though single readings can be large; an effect the other way counts as inactive or inconclusive. Unless noted, % is set by controls: 0 for no effect and ±100 for the full control effect.

SMILES | HT1080-NT tox | TDP1 cell CPT | HT1080 IDH1KD tx | ALOX12 inh | IL-1B inflam inh | DT40 TDP1 no CPT
O=C(NCc1coc(-c2cccs2)n1)c1cc2ccccc2cc1O | x | x | x | 13.9% | x | x
CCN1CCCC1CNC(=O)CCc1nc2ccccc2[nH]1 (stereo not drawn) | x | x | x | 30.5% | x | x
CN1CCN(c2ccc(C(=O)c3ccccc3)cc2[N+](=O)[O-])CC1 | -1.1% | 0.1% | 24.2% | -18.7% | -53.3* | u
COC(=O)c1ccccc1NC(=O)CSc1nc2sc3c(c2c(=O)[nH]1)CCCC3 | x | 11.6µM* | x | u | x | 9.2µM*
Cc1nn(-c2ccccc2)c2c1C1(C(=O)N(C)c3ccccc31)C(C#N)=C(N)O2 (stereo not drawn) | 2.1% | 16.4µM* | 2.0% | u | 11.5 | u
CC(NC(=O)C(C)(C)C)C1CC1 (stereo not drawn) | x | x | x | 3.3% | x | x
O=C(N/N=C1\CCCc2c1[nH]c1ccc(Cl)cc21)c1ccncc1 | u | 11.6µM* | u | -11.8% | u | 10.3µM*
O=C(CSc1nccc(=O)[nH]1)Nc1ccc2ccccc2c1 | 5.5% | 2.6% | 4.2% | u | 17.0 | 2.1%
O=C1NCCCCCCN(C(=O)COc2ccc(F)cc2)[C@H]2CCCC[C@@H]12 | x | x | x | 37.6% | x | x
COc1ccc(S(=O)(=O)NCCc2sc(-c3ccccc3)nc2C)cc1F | x | x | x | -9.6% | x | x
CCOc1ccccc1NS(=O)(=O)c1cc(-c2cnc(C)o2)ccc1C | x | x | x | -1.4% | x | x
Cc1ccc(N/C=C/C(=O)c2ccco2)c(O)c1 | -3.5% | -8.7% | -8.9% | 20.2% | 33.6 | -9.2%
Cc1cc(OC2CN([S+](=O)([O-])c3ccc(C(F)(F)F)cc3)C2)ccc1F | x | x | x | 70.5% | x | x
Cc1ccc(S(=O)(=O)C2C(=O)N(C)C3(C)CC2c2ccccc2O3)cc1 (stereo not drawn) | u | -23.8% | 14.2% | -14.5% | 0.0 | 16.4µM*
CCCc1c(C(=O)NNc2ccccc2OC)cnn1-c1ccccc1 | -10.5% | -19.0% | -9.1% | 0.0% | -52.2* | -18.5%
Nc1nonc1-n1nnc(C(=O)N/N=C/c2ccc(Br)cc2)c1CSC1=NCCS1 | -10.6% | u | u | 36.3% | -101.5* | 25.9µM*
CC1CC(C)CN(C(=S)SCc2nc(N)nc(Nc3ccccc3)n2)C1 (stereo not drawn) | u | u | 32.6µM* | u | -15.7 | u
CC(=O)N1CCN(c2ccccc2NC(=O)c2ccc(Br)o2)CC1 | 17.3% | u | 26.1% | 3.7% | i | -20.5%
Cc1ccc(Cl)cc1N1CCN(C(=O)CN2C(=O)CSc3c2c(C)nn3-c2ccccc2)CC1 | x | u | x | u | x | -20.6%
COc1ccc2c(c1)c(C(=O)CN1CCc3ccccc3C1)c(C)n2C | -0.7% | u | -10.1% | -2.0% | 1.2 | 20.6µM*
Cc1csc(SCC(=O)c2cc(C)n(Cc3cccs3)c2C)n1 | -10.1% | 18.4µM* | u | 15.8% | -0.8 | -77.9%
O=CN/C=C/c1cc(O)ccc1O | -18.4% | 4.11µM* | -19.2% | u | -21.6 | 4.61µM*
Cc1nn(-c2ccc3nncn3n2)c2c1C(c1ccccc1OCc1ccccc1)CC(=O)N2 (stereo not drawn) | x | x | x | 0.4% | x | x
CCN1CCN(C(c2cccc(OC)c2)c2sc3nc(C)nn3c2O)CC1 (stereo not drawn) | 18.8% | 16.0% | 15.3% | -15.0% | -7.9 | -10.5%
COc1ccc(Cl)cc1NC(=O)c1cc(-c2ccccc2O)n[nH]1 | -2.2% | u | -3.2% | 16.8% | -12.0 | 14.6µM*
SMILES | HT1080-NT tox | TDP1 cell CPT | HT1080 IDH1KD tx | ALOX12 inh | IL-1B inflam inh | DT40 TDP1 no CPT
CCn1cnc2c1c(=O)n(CC(=O)Nc1ccc(C)c(F)c1)c(=O)n2Cc1ccccc1 | x | x | x | -75.4% | x | x
Cc1ccc(NC(=O)CC2SC(=O)N(c3ccccc3)C2=O)cc1 (stereo not drawn) | 0.1% | 9.2µM* | 0.1% | u | 29.3 | 7.31µM*
COc1cccc(NC(=O)Cn2c3ccccc3c3nc4n(c(=O)c32)CCCS4)c1 | 0.9% | u | -3.5% | -10.3% | -7.4 | u
COC(=O)C1=C(C)N(Cc2ccc(F)cc2)C(=S)NC1c1ccc(Cl)cc1 (stereo not drawn) | x | x | x | 39.8µM* | x | x
O=S1(=O)N=CN(Cc2c(F)cccc2Cl)c2cc(C(F)(F)F)ccc21 | x | x | x | -25.1% | x | x
CC(C)c1ccc(/C=N/NC(=O)c2nnn(-c3nonc3N)c2CSC2=NCCS2)cc1 | -13.2% | u | u | -0.1% | -86.9* | 20.6µM*
CC1=C(C(=O)N2CCN(c3cccc(C)c3C)CC2)C2(CCCCC2)OC1=O | x | 20.6µM* | x | u | x | 20.6µM*
CC(=O)N1CC2(CCN(CC3CCCCC3)C2)Cc2ccccc21 (stereo not drawn) | x | x | x | -0.8%[6.33 µM] | x | x
COC(=O)c1[nH]c2cc(C)ccc2c1NC(=O)CN1CCc2cc(OC)c(OC)cc2C1 | -25.6% | u | u | x | u | u
CCCCN1CC[C@H]2C=CC[C@@H](C(=O)Nc3ccc(Cl)c(C(F)(F)F)c3)[C@H]2C1=O | 13.0% | u | 5.9% | -11.9% | -22.1 | 10µM*
CCN(CC)CCCNC(=O)CNc1nc(Cl)nc2nc[nH]c12 | x | x | x | -14.7% | x | x
COC1=CC(=O)C(O)=C/C1=C\C=C\c1ccccc1 | x | 2.59µM* | x | x | x | 4.61µM*
CN(C(=O)c1ccccc1C(=O)OCC(=O)c1ccc(F)c(F)c1)C1CCCCC1 | -0.8% | u | -11.6% | -4.9% | u | 25.9µM*
O=C(CN1CCC(n2nnc3cc(F)ccc32)CC1)N1CCc2ccccc2C1 | -30.0% | u | u | -20.5% | -62.4* | 14.6µM*
CC(C)CC1Nc2ncnc(N3CCOCC3)c2N(Cc2ccccc2)C1=O (stereo not drawn) | 0.0% | -0.1% | -5.8% | u | 28.7 | -1.7%
Brc1ccc(CSc2nnc(-c3cnccn3)n2Cc2ccco2)cc1 | 5.5% | u | -0.3% | -18.8% | 5.6 | 14.6µM*
CCOc1ccc(NC(=O)c2cc(SC)ccc2Cl)cc1 | 2.7% | 18.4µM* | 1.9% | -2.1% | -17.7 | 16.4µM*
Cc1ccc(Nc2nc(CSc3nnc(-c4ccccc4C)n3C)cs2)cc1 | -5.9% | u | -12.7% | 6.8% | u | u
O=C(NCCN1CCN(c2cccc(Cl)c2)CC1)c1cccn2c(=O)c3ccccc3nc12 | -4.6% | -2.4% | -13.0% | 17.0% | 14.7 | 1.1%
COCCCN1C(=O)c2[nH]nc(-c3ccccc3O)c2C1c1ccc(OCc2ccccc2)cc1 (stereo not drawn) | x | u | x | -8.4% | x | u
O=C(Nc1cccc([N+](=O)[O-])c1)Nc1ccc2c(c1)CCC2 | -20.8% | 20.6µM* | u | -19.3% | u | u
CC(=O)N(C(C)=O)c1ncc2c([nH]c3ccccc32)c1C#N | 11.2µM* | u | 7.08µM* | -11.5% | -6.0 | u
C=CCC1(O)CC(C)N(C)CC1C (stereo not drawn) | x | x | x | 31.2% | x | x
